The results in this text go back to PubChem BioAssay (NCATS).

A number with no mark means an inactive call. Records with an inconclusive call do not appear. Calls of active or inactive are those of the source. Unless noted, the call rests on the fitted dose curve; in most records, active means well fitted curve in either direction with a large enough effect (not every such curve was filed as active); inconclusive means small, poorly fitted or top-dose-only effect, or another doubt; inactive means flat fitted curve, though single readings scatter.

The target of test [1] is Lysosomal acid glucosylceramidase (Homo sapiens) (UniProt P04062). The test is described as follows: Glucocerebrosidase-p2 (AID 348; in the data active means potency below about 10 µM; further: potency means the concentration at half of the fitted maximal effect). To be noted: purified GBA, blue fluorogenic substrate, 40 min. An outline of the steps:
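Normal human glucocerebrosidase (0.2 nM) with blue fluorogenic substrate (80 uM final) in citrate/phosphate pH 5.9 with 10mM sodium taurocholate, 0.01% tween-20; 40 min RT, NaOH/glycine stop; fluorescence Ex 365/Em 440; AC50 from a titration from 0.6 nM upwards.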

Test [2] in a line: AP1 Signaling Pathway (AID 357). Further: on the % scale 0 is the no-effect control and ±100 the full control effect. To be noted: ME-180 AP-1-bla reporter, EGF-induced, beta-lactamase ratio, 5 h; at 7.69 µM (top of the series) unless noted. In short, it runs like this: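 In this screen, ME-180 cells in Opti-MEM with 0.5% dialyzed FBS received EC50 EGF and compound titrations for 5 h. AP-1 reporter beta-lactamase was detected via CCF4 ratio, giving AC50 for positive and negative modulators.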

Test [3] deals with Cytochrome P450 1A2 (Homo sapiens) (UniProt P05177). The test is described as follows: p450-cyp1a2 (AID 410; calls by dose curve; further: potency means the concentration at half of the fitted maximal effect). To be noted: recombinant CYP1A2, luciferin-ME demethylation, luminescence; series mostly up to 57 µM. In short, it runs like this:
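O-Demethylation of luciferin 6' methyl ether by human CYP1A2 is monitored as luciferase luminescence. Substrate sits at Km (100uM); enzyme is 20nM. Values are scaled to 57 uM furafylline as maximal inhibition.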

The nature of test [4]: Stat Signaling Pathway (AID 446).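 Further: ME-180 cervical cancer cells given 40 pM IL-6 alongside compound; SIE-controlled beta-lactamase reporter measured as 460/530 nm FRET emission ratio; on the % scale 0 is the no-effect control and ±100 the full control effect.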 To be noted: ME-180 (cervical carcinoma) SIE beta-lactamase reporter, IL-6 stimulated, 5 h; at 7.69 µM (top of the series) unless noted. In short, it runs like this:
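FRET read-out (405 nm excitation, 460/530 nm emission) of a beta-lactamase reporter under a STAT-inducible element in ME-180 cervical carcinoma cells. Cells with compound receive 40 pM IL-6 for 5 h. Values are normalised to AC90 stimulation and AC90 JAK-inhibitor controls.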

In test [5] the target is Glucocorticoid receptor (Homo sapiens) (UniProt P04150). In words: GR-EFC Redistribution (AID 451; calls by dose curve; further: potency means the concentration at half of the fitted maximal effect). To be noted: CHO-K1 GR-EFC translocation, beta-gal luminescence, 2 h. In short, it runs like this: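 Translocation of GR-ED fusion to nuclear EA restores b-gal, read by luminescence after 1 h room-temperature detection. Engineered CHO-K1 biosensor cells, 1,000/well, exposed 2 h at 37 C to titrations up to 46 uM final.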

The target in test [6] is Mitogen-activated protein kinase 10 (Mus musculus) (UniProt Q61831). In words: JNK3 AlphaScreen Assay (AID 530).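 Further: kinase came from lysate of stimulated human HepG2 cells; signal reports phosphorylation of biotinylated GST-cJun 1-79 at Ser73 with 10 µM ATP; on the % scale 0 is the no-effect control and ±100 the full control effect.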 To be noted: JNK3 lysate, c-Jun phosphorylation; series mostly up to 57.1 µM. In short, it runs like this: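 qHTS titrations with 15 min compound pre-incubation before adding ATP (10 uM final). Read-out: AlphaScreen of Ser73-phosphorylated biotin-GST-cJun using HepG2 lysate JNK3 activated by IL-1β and TNFα.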
For orientation: Alpha assays give light when donor and acceptor beads are brought close together.

Test [7] concerns the target 3',5'-cyclic-AMP phosphodiesterase 4B (Homo sapiens) (UniProt Q07343). The test is described as follows: qHTS Assay for Inhibitors of PDE-IV (AID 607; active means well fitted activation curve with a large enough effect in the main read-out, with a control signal flat, not every such curve was filed as active; further: % of control where 0% means no effect). To be noted: HEK293 ACTOne CNG channel cells, membrane potential fluorescence; series mostly up to 22.9 µM. An outline of the steps: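 Cell-based read-out of cAMP via a modified cyclic nucleotide-gated channel and membrane potential dye (535/590 nm) in HEK293 cells expressing PDE4 endogenously. Compounds tested up to 22.9 uM final; 100 uM RO 20-1724 reference.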

Test [8] concerns the target Cytochrome P450 3A4 (Homo sapiens) (UniProt P08684). The test is described as follows: qHTS Assay for Activators of Cytochrome P450 3A4 (AID 885; active means well fitted curve in the direction sought with a large enough effect; an effect the other way counts as inactive or inconclusive; further: nearly all actives have a fitted effect of over 65% in size). To be noted: recombinant CYP3A4, Luciferin-PPXE luminescence, 60 min; series mostly up to 57.1 µM. In short, it runs like this:
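Luminescent readout of luciferin formed from 25 uM Luciferin-PPXE (KM level) by 20 nM CYP3A4 in 200 mM KPO4, with 60 min NADPH-driven reaction at room temperature after 10 min compound exposure. Ketoconazole (57 uM) defined 100% inhibition.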
In general terms: Quantitative high-throughput screening tests each substance at several concentrations.

Test [9] in a line: Primary qHTS for small molecule stabilizers of the endoplasmic reticulum resident proteome: Secreted ER Calcium Modulated Protein (SERCaMP) assay (AID 1508630; active means well fitted curve in the direction sought with a large enough effect; an effect the other way counts as inactive or inconclusive; further: on the % scale 0 is the no-effect control and ±100 the full control effect). To be noted: SH-SY5Y GLuc-SERCaMP (Gaussia luciferase released on ER calcium loss) secretion, thapsigargin, luminescence; series mostly up to 38.4 µM. In short, it runs like this: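 The SH-SY5Y reporter protocol was run at 3 concentrations up to 38.3 uM (primary) or 11 concentrations (follow-up): 16 h compound, 100 nM thapsigargin for 4 h, then extracellular luciferase luminescence.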

Test [10] concerns the target Glucocorticoid receptor (Homo sapiens) (UniProt P04150). The test is described as follows: GR-GFP Redistribution (AID 450;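 active means compounds whose dose series gives a full or clear partial fitted curve of increased nuclear translocation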; further: potency means the concentration at half of the fitted maximal effect). To be noted: U2OS GR-GFP nuclear translocation, laser cytometry, 2 h.
The nature of test [11]: NFAT Signaling Pathway (AID 444). To be noted: Jurkat NFAT-bla M1, carbachol, beta-lactamase ratio, 5 h; at 7.69 µM (top of the series) unless noted. An outline of the steps: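 Read-out: CCF4 FRET ratio (460 nm/530 nm) after 1 h RT dye loading, used for %activity and AC50 from titration series. Cells: Jurkat NFAT-β-lactamase/M1 line, treated with compound plus 1 uM carbachol for 5 h, 37 °C.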

In test [12] the target is Cytochrome P450 3A4 (Homo sapiens) (UniProt P08684). In words: qHTS Assay for Inhibitors and Substrates of Cytochrome P450 3A4 (AID 884; active means well fitted curve in the direction sought with a large enough effect; an effect the other way counts as inactive or inconclusive; further: potency means the concentration at half of the fitted maximal effect; nearly all actives have a fitted effect of over 50% in size). To be noted: recombinant CYP3A4, Luciferin-PPXE luminescence; series mostly up to 57.1 µM. An outline of the steps: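 Luminescent readout of luciferin produced by CYP3A4 (20 nM) dealkylation of Luciferin-PPXE, 25 uM (its KM). NADPH-driven reaction ran 60 min at RT after 10 min compound preincubation; data scaled to 57 uM ketoconazole as 100% inhibition.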

Test [13] concerns the target Cytochrome P450 2D6 (Homo sapiens) (UniProt P10635). In words: qHTS Assay for Inhibitors and Substrates of Cytochrome P450 2D6 (AID 891; active means well fitted curve in the direction sought with a large enough effect; an effect the other way counts as inactive or inconclusive; further: potency means the concentration at half of the fitted maximal effect; nearly all actives have a fitted effect of over 60% in size). To be noted: recombinant CYP2D6, luciferin-ME EGE luminescence; series mostly up to 57.1 µM. In short, it runs like this:
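Luminescent read-out of luciferin formed by 5 nM human CYP2D6 demethylating 30 uM Luciferin-ME EGE (Km level) over 60 min at room temperature after NADPH regeneration addition. Data normalized to full inhibition by 1.43 uM quinidine.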

Test [14] has as its target Cytochrome P450 2C19 (Homo sapiens) (UniProt P33261). In words: qHTS Assay for Inhibitors and Substrates of Cytochrome P450 2C19 (AID 899; active means well fitted curve in the direction sought with a large enough effect; an effect the other way counts as inactive or inconclusive; further: potency means the concentration at half of the fitted maximal effect; nearly all actives have a fitted effect of over 60% in size). To be noted: recombinant CYP2C19, luciferin-H EGE luminescence; series mostly up to 57.1 µM. An outline of the steps: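 Luminescence readout of luciferin formed from 10uM Luciferin-H EGE (KM level) by 5 nM CYP2C19 in 50mM KPO4. 60 min NADPH-driven reaction at 37C after 10 min compound preincubation; data scaled to 57uM ketoconazole inhibition.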

The nature of test [15]: Confirmation and Secondary Assay for Modulators of Hemoglobin Beta Chain Splicing at IVS2 654 locus (AID 910; active means well fitted curve in the direction sought with a large enough effect; an effect the other way counts as inactive or inconclusive;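 further: HeLa cells stably carrying EGFP split by mutant beta-globin IVS2-654 intron; per-well total GFP intensity by laser scanning cytometry after 2-day treatment; % of control where 0% means no effect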). To be noted: HeLa EGFP-654 splicing reporter, GFP fluorescence, 48 h; series mostly up to 38.3 µM. An outline of the steps:
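Readout: per-well total peak green fluorescence (488 nm ex, 500–520 nm em) from objects 5–250 µm, reflecting correct splicing of an EGFP-654 reporter. Compounds were applied for 2 days at 37 °C to overnight-plated HeLa EGFP-654 cells; controls were DMSO and 500 nM IVS2-654 PNA.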

The nature of test [16]: Confirmation and Secondary Assay for Modulators of Hemoglobin Beta Chain Splicing at IVS2 705 locus (AID 930; active means well fitted curve in the direction sought with a large enough effect; an effect the other way counts as inactive or inconclusive;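 further: GFP fluorescence per well restored by corrected splicing of the IVS2-705 intron in EGFP; % of control where 0% means no effect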). To be noted: HeLa EGFP-705 splicing reporter, GFP fluorescence, 48 h; series mostly up to 38.3 µM. In short, it runs like this: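 Secondary splice-site specificity test uses HeLa expressing CMV-driven EGFP interrupted by IVS2-705; cells were treated 2 days at 37C with 500 nM antisense PNA as positive control.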

Sequence of Cytochrome P450 3A4 (Homo sapiens) (P08684 whole entry, looked up): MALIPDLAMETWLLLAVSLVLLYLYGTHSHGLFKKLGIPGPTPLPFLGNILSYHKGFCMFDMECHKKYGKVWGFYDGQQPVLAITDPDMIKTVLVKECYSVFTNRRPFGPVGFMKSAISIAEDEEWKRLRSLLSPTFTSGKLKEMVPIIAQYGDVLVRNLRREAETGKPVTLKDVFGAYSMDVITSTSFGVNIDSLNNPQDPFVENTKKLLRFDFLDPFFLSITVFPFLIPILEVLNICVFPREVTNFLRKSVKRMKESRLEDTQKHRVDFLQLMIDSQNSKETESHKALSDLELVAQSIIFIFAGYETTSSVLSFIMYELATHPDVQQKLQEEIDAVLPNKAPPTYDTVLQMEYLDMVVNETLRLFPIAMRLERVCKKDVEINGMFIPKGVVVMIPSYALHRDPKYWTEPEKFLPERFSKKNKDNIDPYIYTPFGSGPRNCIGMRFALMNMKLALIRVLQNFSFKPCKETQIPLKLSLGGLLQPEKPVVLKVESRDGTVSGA
Sequence of 3',5'-cyclic-AMP phosphodiesterase 4B (Homo sapiens) (Q07343 whole entry, looked up): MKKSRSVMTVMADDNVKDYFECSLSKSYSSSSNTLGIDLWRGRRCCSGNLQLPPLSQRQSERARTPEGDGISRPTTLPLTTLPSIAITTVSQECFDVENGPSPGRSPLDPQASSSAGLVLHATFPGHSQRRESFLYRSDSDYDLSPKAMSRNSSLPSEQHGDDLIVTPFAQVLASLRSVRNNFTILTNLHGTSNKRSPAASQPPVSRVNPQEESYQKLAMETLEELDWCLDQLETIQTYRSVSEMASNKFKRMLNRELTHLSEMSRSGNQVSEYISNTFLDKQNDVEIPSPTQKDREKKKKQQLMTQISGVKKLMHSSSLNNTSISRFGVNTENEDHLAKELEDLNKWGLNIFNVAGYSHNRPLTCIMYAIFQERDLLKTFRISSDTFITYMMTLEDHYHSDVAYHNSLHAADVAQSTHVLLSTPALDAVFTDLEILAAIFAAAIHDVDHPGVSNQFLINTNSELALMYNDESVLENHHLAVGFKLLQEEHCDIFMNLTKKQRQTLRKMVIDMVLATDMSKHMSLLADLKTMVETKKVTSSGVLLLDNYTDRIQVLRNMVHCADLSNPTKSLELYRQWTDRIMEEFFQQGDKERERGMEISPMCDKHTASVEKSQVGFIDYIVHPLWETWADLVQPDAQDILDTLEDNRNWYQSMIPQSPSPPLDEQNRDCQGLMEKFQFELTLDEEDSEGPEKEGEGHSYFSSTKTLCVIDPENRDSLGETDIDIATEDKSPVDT
Sequence of Glucocorticoid receptor (Homo sapiens) (P04150 whole entry, looked up, the tested form may be a part): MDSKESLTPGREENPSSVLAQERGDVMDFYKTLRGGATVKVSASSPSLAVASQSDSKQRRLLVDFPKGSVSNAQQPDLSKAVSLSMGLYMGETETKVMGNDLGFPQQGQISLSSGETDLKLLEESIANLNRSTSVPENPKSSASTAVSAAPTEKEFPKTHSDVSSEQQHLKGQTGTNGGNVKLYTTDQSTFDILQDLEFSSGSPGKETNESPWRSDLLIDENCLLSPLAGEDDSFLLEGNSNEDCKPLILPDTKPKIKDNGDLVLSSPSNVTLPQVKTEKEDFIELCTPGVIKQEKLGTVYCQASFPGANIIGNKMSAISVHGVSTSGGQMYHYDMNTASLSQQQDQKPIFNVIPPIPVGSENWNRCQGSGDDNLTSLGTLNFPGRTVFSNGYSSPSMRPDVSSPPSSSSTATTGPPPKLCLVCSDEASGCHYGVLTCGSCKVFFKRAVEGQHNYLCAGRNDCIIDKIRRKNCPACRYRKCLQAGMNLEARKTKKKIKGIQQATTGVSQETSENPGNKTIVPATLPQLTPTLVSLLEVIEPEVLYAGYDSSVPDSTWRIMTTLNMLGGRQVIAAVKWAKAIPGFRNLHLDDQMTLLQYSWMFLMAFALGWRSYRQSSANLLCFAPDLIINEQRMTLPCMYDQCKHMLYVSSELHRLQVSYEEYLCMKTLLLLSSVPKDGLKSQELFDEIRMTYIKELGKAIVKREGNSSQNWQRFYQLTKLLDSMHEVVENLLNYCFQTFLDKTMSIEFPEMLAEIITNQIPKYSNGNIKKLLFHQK
Sequence of Lysosomal acid glucosylceramidase (Homo sapiens) (P04062 whole entry, looked up): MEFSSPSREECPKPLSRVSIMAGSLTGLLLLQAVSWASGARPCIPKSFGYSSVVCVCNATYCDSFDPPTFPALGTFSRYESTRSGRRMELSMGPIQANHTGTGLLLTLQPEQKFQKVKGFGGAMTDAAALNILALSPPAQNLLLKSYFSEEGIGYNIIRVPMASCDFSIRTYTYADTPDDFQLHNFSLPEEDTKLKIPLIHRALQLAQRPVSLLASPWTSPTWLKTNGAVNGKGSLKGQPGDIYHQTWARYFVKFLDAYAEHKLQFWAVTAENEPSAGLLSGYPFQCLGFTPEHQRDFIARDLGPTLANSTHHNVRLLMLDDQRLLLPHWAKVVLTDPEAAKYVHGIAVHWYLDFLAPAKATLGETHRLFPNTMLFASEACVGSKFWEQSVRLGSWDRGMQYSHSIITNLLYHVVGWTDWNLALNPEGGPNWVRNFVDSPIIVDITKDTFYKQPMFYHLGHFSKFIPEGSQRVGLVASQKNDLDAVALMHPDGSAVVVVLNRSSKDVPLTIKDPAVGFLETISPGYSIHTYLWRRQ
Sequence of Cytochrome P450 1A2 (Homo sapiens) (P05177 whole entry, looked up): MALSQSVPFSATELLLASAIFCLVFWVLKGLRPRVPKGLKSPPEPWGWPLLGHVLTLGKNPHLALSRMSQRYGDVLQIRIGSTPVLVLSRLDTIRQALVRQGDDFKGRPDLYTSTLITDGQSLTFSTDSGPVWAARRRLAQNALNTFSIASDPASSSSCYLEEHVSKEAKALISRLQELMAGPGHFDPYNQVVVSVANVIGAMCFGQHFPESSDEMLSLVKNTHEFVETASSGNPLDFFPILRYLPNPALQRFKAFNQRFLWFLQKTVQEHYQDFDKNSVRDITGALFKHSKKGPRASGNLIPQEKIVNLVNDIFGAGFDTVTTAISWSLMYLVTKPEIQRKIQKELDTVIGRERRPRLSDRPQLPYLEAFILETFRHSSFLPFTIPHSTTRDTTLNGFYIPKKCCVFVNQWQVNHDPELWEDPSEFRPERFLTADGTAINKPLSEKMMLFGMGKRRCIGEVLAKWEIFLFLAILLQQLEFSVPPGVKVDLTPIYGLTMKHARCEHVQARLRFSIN
Sequence of Cytochrome P450 2D6 (Homo sapiens) (P10635 whole entry, looked up): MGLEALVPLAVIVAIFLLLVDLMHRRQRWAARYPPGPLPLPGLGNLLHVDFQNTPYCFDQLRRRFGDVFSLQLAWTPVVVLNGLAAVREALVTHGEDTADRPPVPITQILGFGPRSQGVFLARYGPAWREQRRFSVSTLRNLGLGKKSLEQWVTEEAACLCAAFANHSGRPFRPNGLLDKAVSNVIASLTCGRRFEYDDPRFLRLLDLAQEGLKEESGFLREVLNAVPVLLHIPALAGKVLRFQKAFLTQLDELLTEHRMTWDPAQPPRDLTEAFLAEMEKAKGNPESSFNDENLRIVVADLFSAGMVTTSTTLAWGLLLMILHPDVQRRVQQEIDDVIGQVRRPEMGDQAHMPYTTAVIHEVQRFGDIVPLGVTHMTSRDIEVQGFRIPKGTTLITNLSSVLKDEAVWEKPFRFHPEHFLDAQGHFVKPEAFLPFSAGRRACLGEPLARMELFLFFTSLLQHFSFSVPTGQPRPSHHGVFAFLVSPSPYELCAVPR
Sequence of Cytochrome P450 2C19 (Homo sapiens) (P33261 whole entry, looked up): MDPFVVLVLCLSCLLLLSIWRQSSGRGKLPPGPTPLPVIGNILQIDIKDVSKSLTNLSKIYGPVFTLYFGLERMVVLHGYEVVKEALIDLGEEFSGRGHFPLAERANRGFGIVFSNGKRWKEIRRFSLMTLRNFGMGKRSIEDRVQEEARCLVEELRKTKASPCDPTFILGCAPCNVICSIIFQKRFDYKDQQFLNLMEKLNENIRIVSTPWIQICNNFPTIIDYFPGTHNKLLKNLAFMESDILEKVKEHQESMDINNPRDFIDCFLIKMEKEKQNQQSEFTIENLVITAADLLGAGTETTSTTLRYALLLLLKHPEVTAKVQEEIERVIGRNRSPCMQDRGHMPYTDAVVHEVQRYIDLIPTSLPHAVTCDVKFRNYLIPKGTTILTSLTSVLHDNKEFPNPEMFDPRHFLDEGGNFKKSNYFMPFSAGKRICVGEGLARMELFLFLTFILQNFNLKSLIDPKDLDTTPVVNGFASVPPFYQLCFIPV

Take `Cn1cccc1C(=O)N1CCC2(CCCN(c3ccccn3)C2)CC1`: the Potency was more than 11.4 µM in test [1], 20 µM (active) in [3] and more than 46 µM in test [5]. Moreover, in test [2], the activity change, negative = inhibition is -9.86%. In test [4], the activity, negative = inhibition was -6.89%. Moreover, the Potency entry in test [6], in test [7] and in test [8] was “inactive” in each case. For the same molecule, in [9], the outcome was inactive.

Take `Cc1nc2cnc(Oc3cccc(Cl)c3)nc2n(CCc2ccccc2)c1=O`: the Potency was more than 11.4 µM in test [1], 12.6 µM (active) in [3], more than 9.22 µM in test [10] and more than 46 µM in test [5]. The activity change, negative = inhibition in [2] was 2.12%. In addition, in [4], the activity, negative = inhibition is 18.7%. Moreover, the Potency result in test [6] is “inactive”. For the same molecule, the result in test [9] was inactive.

Turning to `COc1ccc(-c2nc3cnc(OC)nc3n(Cc3ccc(F)cc3)c2=O)cc1`, the Potency is more than 11.4 µM in test [1], more than 9.22 µM in [10] and more than 46 µM in test [5]. Further, the activity change, negative = inhibition is 8.95% in test [2] and -6.96% in test [11]. The activity, negative = inhibition in [4] was 5.66%. Further, the Potency result in [6] was “inactive”. Further, the outcome in test [9] was inactive.

For the molecule `c1ncc(-c2ccc3c(c2)OCO3)c(NCCc2cnc[nH]2)n1`, the Potency in test [1] was more than 11.4 µM; in test [10] it was more than 46 µM; in test [5] it was more than 46 µM; in [12] it was 794 nM (active); in test [13], 2.51 µM (active); in [14] it was 39.8 nM (active). Moreover, the activity change, negative = inhibition was -17.2% in test [2] and 1.1% in test [11]. In [4], the activity, negative = inhibition is -11.2%. The Potency result in [6], in test [7], in test [8] and in [15] was “inactive” throughout. Further, the outcome in [16] and in [9] was inactive.

For the molecule `Cc1cnc(CNc2ncnc3ccc(-c4ccccc4C#N)cc23)cn1`, the Potency was more than 11.4 µM in [1], more than 46 µM in test [10] and more than 46 µM in [5]. Moreover, the activity change, negative = inhibition in [2] was 9.76%; in test [11], 0.584%. In [4], the activity, negative = inhibition is -10.7%. The Potency result in [6], in test [7] and in test [15] was “inactive” throughout. Further, the molecule was classed as inactive in [16] and in [9].

On to `COc1ncc2nc(CCc3ccccc3)c(=O)n(Cc3ccc(F)cc3)c2n1`, for which the Potency is more than 11.4 µM in test [1], more than 9.22 µM in test [10] and more than 46 µM in [5]. Further, the activity change, negative = inhibition in [2] is -3.95%; in test [11], -13.1%. In addition, in [4], the activity, negative = inhibition was 2.49%. Besides, the Potency entry in test [6] was “inactive”. Moreover, the outcome in test [9] was inactive.

In the case of `COc1ncc2nc(CCc3ccccc3)c(=O)n(Cc3cccs3)c2n1`, the figures for the Potency in test [1], in [10] and in test [5] were more than 11.4 µM, more than 9.22 µM and more than 46 µM, respectively. Besides, the activity change, negative = inhibition in [2] is -2.76%; in test [11], -5.02%. In addition, in [4], the activity, negative = inhibition was -3.9%. Moreover, the Potency entry in [6] was “inactive”. Also, the outcome in [9] was inactive.
